The values below come from PubChem BioAssay (Tox21).

Inconclusive results are not listed. Active and inactive are the calls of the source. Unless noted, the call rests on the fitted dose curve.

Assay [1] is described as follows: Nuclear factor erythroid 2-related factor 2/antioxidant responsive element (Nrf2/ARE) small molecule agonists: qHTS cell viability counter screen in human keratinocytes (AID 1919968; active means well fitted curve in the direction sought with a large enough effect in the repeat runs; an effect the other way counts as inactive or inconclusive; further: nearly all actives have a fitted effect of over 55% in size; further: potency means the concentration at half of the fitted maximal effect). In short, it runs like this:
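Seed 1,500 KeratinoSens cells per well, then incubate 5 h at 37 C/5% CO2. Add compounds in DMSO and incubate 23 h. Add CellTiter-Fluor, wait 1 h and read fluorescence.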
In general terms: qHTS replaces the single test concentration by a dilution series.

Assay [2] is described as follows: Nuclear factor erythroid 2-related factor 2/antioxidant responsive element (Nrf2/ARE) small molecule agonists: luciferase reporter gene qHTS assay in human keratinocytes (AID 1919969; further: nearly all actives have a fitted effect of over 35% in size). (In general: In a reporter assay the amount or activity of a reporter protein is the signal.)
Assay [3] concerns the target Gonadotropin-releasing hormone receptor (Homo sapiens) (UniProt P30968). As to the kind of experiment: Human gonadotropin-releasing hormone receptor (GnRHR) small molecule agonists, calcium flux assay in GnRHR-HEK293 cells (AID 1920063). Further: nearly all actives have a fitted effect of over 35% in size. A digest of the protocol: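 Cells: HEK293 stably expressing human GnRHR. Steps: overnight (18 h) culture, 1 h calcium dye loading at 37 C, compound addition, kinetic fluorescence read at 480/540 nm. Each compound tested at 15 concentrations in triplicate.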
(Calcium flux is commonly read through the fluorescence of an indicator in the cells.)

The target of assay [4] is KiSS-1 receptor (Homo sapiens) (UniProt Q969F8). As to the kind of experiment: Human kisspeptin (KISS1R) small molecule agonists, calcium flux assay in KISS1R-HEK293 cells (AID 1920064; active means well fitted curve in the direction sought with a large enough effect in the repeat runs; an effect the other way counts as inactive or inconclusive). A digest of the protocol: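 Cells plated and incubated 18 h; dye added, 1 h at 37 C; compounds in DMSO pinned in; signal read at 480/540 nm every second for 3 min. Each compound tested at 15 concentrations in triplicate.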

Assay [5] in a line: p53 small molecule agonists, cell-based qHTS assay with human liver microsomes (AID 1963577).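 Further: p53 response element beta-lactamase reporter cells with liver microsomes plus NADPH.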 A digest of the protocol:
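HLM-supplemented p53RE-bla reporter assay: 16 h compound exposure at 37 C, microsomes and NADPH each 0.5 mg/mL final, read by fluorescence intensity.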

A short description of assay [6]: p53 small molecule agonists, cell-based qHTS assay with rat liver microsomes (AID 1963578). In short, it runs like this:
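Quantitative HTS of the Tox21 10K library: p53RE-bla cells, rat liver microsomes plus NADPH at 0.5 mg/mL final each, 16 h at 37 C, beta-lactamase fluorescence detection.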

Assay [7] can be described thus: p53 small molecule agonists, cell-based qHTS assay with rat liver microsomes: qHTS cell viability counter screen (AID 1963580). Further: nearly all actives have a fitted effect of over 45% in size. In short, it runs like this:
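p53RE-bla HCT-116 cells (4,000/well) rested 5 h at 37 C, then given Tox21 compounds in DMSO with rat liver microsomes (0.5 mg/mL final) plus NADPH (0.5 mg/mL final) for 16 h at 37 C. Viability read by CellTiter-Glo luminescence after 30 min at room temperature.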

Assay [8] can be described thus: p53 small molecule agonists, cell-based qHTS assay: qHTS cell viability counter screen (AID 1963581). Further: nearly all actives have a fitted effect of over 45% in size. A digest of the protocol: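 Cells: HCT-116 with p53 response element-driven beta-lactamase. Treatment: 16 h, 37 C, compounds in DMSO. Read: CellTiter-Glo luminescence after 30 min RT.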
A short description of assay [9]: p53 small molecule agonists, cell-based qHTS assay (AID 1963582; active means well fitted activation curve with a large enough effect in the signal ratio in the repeat runs, not every such curve was filed as active; the % refers to the signal ratio). In short, it runs like this: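 Quantitative HTS in p53RE-bla cells: after a 5 h settling period, compounds delivered in DMSO were left on cells for 16 h at 37 C, and reporter induction was measured as fluorescence following 2 h substrate loading.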
Assay [10] addresses 5-hydroxytryptamine receptor 2A (Homo sapiens) (UniProt P28223). As to the kind of experiment: 5-hydroxytryptamine receptor 2A (HTR2A) small molecule antagonists, cell-based qHTS assay (AID 1963586). Further: nearly all actives have a fitted effect of over 45% in size. In short, it runs like this: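 Antagonist-mode intracellular calcium assay: DOI (4 nM) added after 5 min compound pre-incubation at room temperature to dye-loaded HTR2A-CHO cells. Fluorescence followed for 3 min, sampled every second.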

Assay [11] shares this target. Briefly: 5-hydroxytryptamine receptor 2A (HTR2A) small molecule agonists, cell-based qHTS assay (AID 1963587). Further: nearly all actives have a fitted effect of over 30% in size. Further: potency means the concentration at half of the fitted maximal effect. In short, it runs like this: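 HTR2A-CHO cells, plated 18 h at 37 C/5% CO2, dye-loaded 1 h at 37 C; compounds in DMSO added by pin tool (agonist mode). Intracellular calcium flux read as kinetic fluorescence on FDSS over 2 min at 1 s intervals.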
For assay [12], the target named is Muscarinic acetylcholine receptor M1 (Homo sapiens) (UniProt P11229). As to the kind of experiment: Cholinergic receptor muscarinic 1 (CHRM1) small molecule antagonists, cell-based qHTS assay (AID 1963588). Further: nearly all actives have a fitted effect of over 40% in size. In short, it runs like this:
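CHRM1-CHO calcium-flux assay, antagonist mode. Cells were seeded 18 h, dye-loaded 1 h at 37 C and given compound for 5 min at RT, then acetylcholine was added at 50nM. FDSS fluorescence was read 3 min; 15 concentrations, three runs.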

The target is the same in assay [13]. Briefly: Cholinergic receptor muscarinic 1 (CHRM1) small molecule agonists, cell-based qHTS assay (AID 1963589). Further: nearly all actives have a fitted effect of over 35% in size. In short, it runs like this: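 Agonist-mode qHTS in CHO cells stably carrying human muscarinic M1. Intracellular calcium is tracked by fluorescence every second after compound transfer; each compound runs at 15 concentrations in three independent runs.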

Assay [14] is described as follows: cAMP Responsive Elements (CRE) small molecule agonists, cell-based qHTS assay (AID 1963590). A digest of the protocol:
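Agonist mode qHTS in CRE-bla HEK 293T cells: compounds dosed from DMSO for 3 h at 37 C/5% CO2, followed by LiveBLAzer B/G FRET substrate for 2 h at room temperature.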

Assay [15] can be described thus: cAMP Responsive Elements (CRE) small molecule antagonists, cell-based qHTS assay (AID 1963591; active means well fitted inhibition curve with a large enough effect in the signal ratio in the repeat runs, not every such curve was filed as active; the % refers to the signal ratio). A digest of the protocol: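 Antagonist mode: test compounds are co-incubated with the adenylyl cyclase activator NKH477 (0.25 uM final) on CRE-bla HEK293T cells for 3 h at 37 °C, followed by LiveBLAzer substrate loading.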
In assay [16] the target is Beta-2 adrenergic receptor (Homo sapiens) (UniProt P07550). As to the kind of experiment: Adrenergic beta2 receptor (ADRB2) small molecule antagonists, cell-based qHTS assay (AID 1963592). Further: series mostly up to about 92 µM; nearly all actives have a fitted effect of over 50% in size. In short, it runs like this:
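Cells (CHO, stable ADRB2 overexpression) incubated 18-20hr at 37C; compounds added from DMSO; agonist mix (1nM isoproterenol, 100uM IBMX, 25uM Ro-20-1724) added; 0.5hr RT; d2-cAMP and anti-cAMP-cryptate added; 1hr RT; 665/615 nm read.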

In assay [17] the target is D(2) dopamine receptor (Homo sapiens) (UniProt P14416). Briefly: Dopamine D2 receptor (DRD2) small molecule antagonists, cell-based qHTS assay (AID 1963595; active means well fitted inhibition curve with a large enough effect in the signal ratio in the repeat runs, with a control signal flat; the % refers to the signal ratio; further: potency means the concentration at half of the fitted maximal effect). A digest of the protocol: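 Stable D2 receptor HEK293 line, 24 h after seeding. Compound preincubated 10 min, then quinpirole (12 nM) with forskolin analogue NKH477 (200 nM), 30 min, room temperature. Detection by time-resolved FRET of cAMP.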

Assay [18] shares this target. As to the kind of experiment: Dopamine D2 receptor (DRD2) small molecule agonists, cell-based qHTS assay (AID 1963594). Further: nearly all actives have a fitted effect of over 35% in size. Further: potency means the concentration at half of the fitted maximal effect. In short, it runs like this:
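HEK293 cells stably expressing DRD2 were cultured 24 h at 37 C, then given Ro20-1724 (0.1 mM final) and compounds for 10 min at room temperature. NKH477 (200nM) was then added for 30 min. cAMP was read by HTRF.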

Assay [19] in a line: p53 small molecule agonists, cell-based qHTS assay with human liver microsomes: qHTS cell viability counter screen (AID 1963579). Further: nearly all actives have a fitted effect of over 45% in size. Further: potency means the concentration at half of the fitted maximal effect. A digest of the protocol:
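Viability of p53RE-bla cells is measured as CellTiter-Glo luminescence following a 16 h, 37 C incubation with compound, liver microsomes from human donors and NADPH.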

Assay [20] is described as follows: G protein-coupled receptor (GPCR) small molecule agonists, calcium flux assay: HEK293 wild type cell line counter screen (AID 1920065). In short, it runs like this:
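Counter-screen of the Tox21 10K library for non-specific calcium release: dye-loaded cells received compounds in DMSO and were monitored by kinetic fluorescence (480/540 nm, 3 min). Fifteen concentrations, run in triplicate.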

Chain of Muscarinic acetylcholine receptor M1 (Homo sapiens) (P11229 whole entry, looked up): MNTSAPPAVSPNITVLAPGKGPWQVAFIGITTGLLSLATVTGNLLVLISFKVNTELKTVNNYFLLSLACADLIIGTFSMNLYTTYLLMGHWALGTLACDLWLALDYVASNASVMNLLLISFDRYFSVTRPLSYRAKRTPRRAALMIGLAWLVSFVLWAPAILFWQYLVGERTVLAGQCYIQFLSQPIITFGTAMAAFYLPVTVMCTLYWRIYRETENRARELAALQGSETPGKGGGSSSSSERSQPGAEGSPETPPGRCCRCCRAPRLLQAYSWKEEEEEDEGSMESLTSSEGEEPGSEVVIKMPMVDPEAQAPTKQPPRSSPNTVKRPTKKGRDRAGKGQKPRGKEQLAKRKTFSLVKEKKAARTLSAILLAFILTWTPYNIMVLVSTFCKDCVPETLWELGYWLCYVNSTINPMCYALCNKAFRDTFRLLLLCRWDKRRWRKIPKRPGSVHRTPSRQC
Chain of KiSS-1 receptor (Homo sapiens) (Q969F8 whole entry, looked up): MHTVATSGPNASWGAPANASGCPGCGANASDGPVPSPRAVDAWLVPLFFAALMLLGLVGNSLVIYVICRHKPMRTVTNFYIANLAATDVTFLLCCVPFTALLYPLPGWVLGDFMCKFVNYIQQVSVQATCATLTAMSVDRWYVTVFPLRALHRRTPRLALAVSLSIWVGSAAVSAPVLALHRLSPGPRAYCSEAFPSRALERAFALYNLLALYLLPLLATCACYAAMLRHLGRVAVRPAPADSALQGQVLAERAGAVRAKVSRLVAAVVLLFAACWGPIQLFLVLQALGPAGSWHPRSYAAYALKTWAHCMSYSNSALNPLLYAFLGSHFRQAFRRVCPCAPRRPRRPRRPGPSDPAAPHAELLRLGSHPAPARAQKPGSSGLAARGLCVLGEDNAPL
Chain of 5-hydroxytryptamine receptor 2A (Homo sapiens) (P28223 whole entry, looked up): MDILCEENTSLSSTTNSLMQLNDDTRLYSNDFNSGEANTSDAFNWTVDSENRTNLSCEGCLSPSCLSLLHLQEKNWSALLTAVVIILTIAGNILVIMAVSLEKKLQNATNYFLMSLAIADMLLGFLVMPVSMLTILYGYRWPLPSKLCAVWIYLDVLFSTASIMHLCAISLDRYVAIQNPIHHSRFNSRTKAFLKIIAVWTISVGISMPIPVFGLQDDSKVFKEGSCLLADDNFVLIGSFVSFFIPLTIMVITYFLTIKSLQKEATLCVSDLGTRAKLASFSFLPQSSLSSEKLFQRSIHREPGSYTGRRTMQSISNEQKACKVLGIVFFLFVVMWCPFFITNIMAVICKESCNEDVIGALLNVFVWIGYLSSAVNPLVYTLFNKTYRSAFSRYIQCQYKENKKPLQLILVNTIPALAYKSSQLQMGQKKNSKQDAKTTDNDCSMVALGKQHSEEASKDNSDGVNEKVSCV
Chain of Gonadotropin-releasing hormone receptor (Homo sapiens) (P30968 whole entry, looked up): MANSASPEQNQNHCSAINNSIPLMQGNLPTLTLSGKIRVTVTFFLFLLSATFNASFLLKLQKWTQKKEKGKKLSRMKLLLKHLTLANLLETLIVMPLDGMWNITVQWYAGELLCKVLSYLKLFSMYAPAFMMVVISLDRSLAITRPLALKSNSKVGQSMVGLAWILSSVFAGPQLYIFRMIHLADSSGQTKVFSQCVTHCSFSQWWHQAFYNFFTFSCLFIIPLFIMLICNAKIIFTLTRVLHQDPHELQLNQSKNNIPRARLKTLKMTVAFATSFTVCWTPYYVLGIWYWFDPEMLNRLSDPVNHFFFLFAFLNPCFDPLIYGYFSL
Chain of D(2) dopamine receptor (Homo sapiens) (P14416 whole entry, looked up): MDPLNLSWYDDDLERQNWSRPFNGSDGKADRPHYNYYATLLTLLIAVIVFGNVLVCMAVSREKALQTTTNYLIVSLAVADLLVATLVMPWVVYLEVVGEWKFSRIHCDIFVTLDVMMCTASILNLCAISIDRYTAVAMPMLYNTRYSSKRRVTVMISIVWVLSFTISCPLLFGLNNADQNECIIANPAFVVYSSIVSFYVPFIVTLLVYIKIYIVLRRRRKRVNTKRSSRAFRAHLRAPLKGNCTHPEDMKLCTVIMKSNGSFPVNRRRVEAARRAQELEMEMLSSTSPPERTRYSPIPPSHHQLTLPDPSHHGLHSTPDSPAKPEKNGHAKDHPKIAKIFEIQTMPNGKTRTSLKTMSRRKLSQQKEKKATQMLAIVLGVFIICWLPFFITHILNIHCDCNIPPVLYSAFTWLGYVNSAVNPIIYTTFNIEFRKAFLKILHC
Chain of Beta-2 adrenergic receptor (Homo sapiens) (P07550 whole entry, looked up): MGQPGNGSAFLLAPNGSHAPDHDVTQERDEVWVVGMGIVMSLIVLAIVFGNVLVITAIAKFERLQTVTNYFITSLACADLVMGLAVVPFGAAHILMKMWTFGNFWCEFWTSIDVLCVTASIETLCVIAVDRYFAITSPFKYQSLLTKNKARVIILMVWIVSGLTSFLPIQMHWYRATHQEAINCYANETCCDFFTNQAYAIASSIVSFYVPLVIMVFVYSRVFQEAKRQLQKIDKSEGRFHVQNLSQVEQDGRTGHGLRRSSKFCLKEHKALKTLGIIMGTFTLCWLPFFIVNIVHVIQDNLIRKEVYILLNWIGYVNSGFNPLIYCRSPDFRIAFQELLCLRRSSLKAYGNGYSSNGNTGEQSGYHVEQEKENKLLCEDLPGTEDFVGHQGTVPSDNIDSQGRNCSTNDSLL

For the molecule `Cc1c[nH]c2ccccc12`, the Potency result in assay [1], in assay [2], in [3], in [5], in [6] and in [7] was “inactive” each time. Further, the Potency result in assay [8], in assay [9], in [10], in [11], in [12] and in assay [13] was “inactive” throughout. The Potency result in assay [14], in assay [15], in assay [16] and in [17] was “inactive” each time. Further, the result in assay [4] was inactive.
As for `FC(F)(F)C(F)(F)C(F)(F)C(F)(F)C(F)(F)C(F)(F)C(F)(F)C(F)(F)Br`, the Potency entry in [1], in assay [2], in [3], in assay [5], in [6] and in [7] was “inactive” in each case. The Potency entry in assay [8], in [9], in [10], in assay [11], in assay [12] and in assay [13] was “inactive” throughout. Also, the Potency entry in assay [14], in assay [15], in [16], in assay [18] and in assay [17] was “inactive” each time. The result in assay [4] was inactive.
Take `CC(CCc1ccc(O)cc1)NCCc1ccc(O)c(O)c1` (stereo unspecified): the Potency entry in assay [1], in assay [2], in assay [3], in assay [5], in assay [6] and in assay [7] was “inactive” in each case. The Potency entry in assay [15] and in assay [16] was “inactive” each time. For the same molecule, the result in assay [4] was inactive. For the same molecule, the Potency in assay [18] is 0.0779 µM (active).
As to `CCCCC(CC)COC(=O)CCCCCCCCC(=O)OCC(CC)CCCC` (stereo unspecified), the Potency entry in assay [1], in assay [2], in assay [3], in assay [5], in assay [6] and in [19] was “inactive” throughout. Further, the Potency result in [9], in assay [10], in [11], in assay [12], in assay [14] and in assay [15] was “inactive” each time. Further, the Potency entry in assay [16], in assay [18] and in assay [17] was “inactive” in each case. For the same molecule, the outcome in assay [4] was inactive.
Consider `O=c1c(O)c(-c2ccc(O)cc2O)oc2cc(O)cc(O)c12`, for which the Potency result in [1], in [2], in [3], in [5], in assay [6] and in assay [7] was “inactive” each time. Moreover, the Potency result in assay [8], in [10], in assay [11], in assay [12], in [13] and in assay [16] was “inactive” in each case. In addition, the outcome in assay [4] was inactive.
As for `CCCC(c1cc(C(C)(C)C)c(O)cc1C)c1cc(C(C)(C)C)c(O)cc1C`, the Potency was 6.94 µM (active) in assay [1], 9.24 µM (active) in [19], 9.89 µM (active) in assay [11] and 24.6 µM (active) in assay [17]. Further, the Potency entry in assay [2], in assay [3], in assay [5], in [6], in assay [12] and in [13] was “inactive” throughout. Further, the Potency entry in assay [16] and in assay [18] was “inactive” throughout. Besides, the result in assay [4] was inactive.
`CC1CC(C)C(=O)C1=O` (stereo unspecified): the Potency result in assay [1], in [2], in assay [3], in assay [5], in assay [6] and in [19] was “inactive” in each case. For the same molecule, the Potency result in [7], in assay [8], in assay [9], in assay [10], in [11] and in assay [12] was “inactive” each time. In addition, the Potency entry in [13], in [14], in assay [16] and in assay [17] was “inactive” each time. Also, the outcome in [20] was inactive.
For `CCOC(=O)CC#N`, the Potency entry in [1], in assay [2], in assay [3], in assay [5], in assay [6] and in assay [19] was “inactive” in each case. The Potency entry in assay [7], in assay [8], in assay [9], in assay [10], in assay [11] and in assay [12] was “inactive” in each case. Further, the Potency entry in assay [13], in assay [15], in [18] and in assay [17] was “inactive” each time. The outcome in [20] was inactive.
